Screens: PubChem BioAssay, several laboratories
An excerpt weighted towards active compounds, which were near 1% of everything screened.
sdo1 growth: restores growth of sdo1-depleted yeast; S. cerevisiae sdo1-depleted JHY4D growth rescue, OD600 30 h; active compounds read high; pdr5 snq2 efflux-pump mutant strain; 140,000 tested, 0.21% active; z-score at 10 µM;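 active means z-score above 3 at both the 24 hr and the 30 hr optical density reads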;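 further: z-score against mean and SD of all compound wells on the same plate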
sEH inh: blocks human soluble epoxide hydrolase activity; inhibition, % at 2 µM; P34913; 91,000 tested, 0.34% active; AID 707; recombinant human sEH enzymatic activity assay; in the data active means inhibition above about 80%
Target sequence (P34913 whole entry, looked up): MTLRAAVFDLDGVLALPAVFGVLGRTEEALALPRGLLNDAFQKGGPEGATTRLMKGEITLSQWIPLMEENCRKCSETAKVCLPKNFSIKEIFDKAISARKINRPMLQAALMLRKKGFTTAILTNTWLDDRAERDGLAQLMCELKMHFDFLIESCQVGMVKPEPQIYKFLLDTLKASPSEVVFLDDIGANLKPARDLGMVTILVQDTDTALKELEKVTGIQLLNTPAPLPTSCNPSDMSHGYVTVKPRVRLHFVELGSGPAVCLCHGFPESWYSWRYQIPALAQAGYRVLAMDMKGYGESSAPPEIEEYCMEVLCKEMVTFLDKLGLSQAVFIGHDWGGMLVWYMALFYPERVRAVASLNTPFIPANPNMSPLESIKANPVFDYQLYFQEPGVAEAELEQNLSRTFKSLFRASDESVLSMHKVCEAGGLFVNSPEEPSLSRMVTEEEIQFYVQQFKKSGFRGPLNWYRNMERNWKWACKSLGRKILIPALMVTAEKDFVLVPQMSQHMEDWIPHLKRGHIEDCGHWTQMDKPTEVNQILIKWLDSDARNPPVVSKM
MRP1 act: activates MRP-1; H69AR cells + doxorubicin, viability rescue, CellTiter-Glo; AID 799; 140,000 tested, 0.61% active; viability increase, % at 10 µM;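 active means viability gain under doxorubicin at or above a set limit, the compound median plus 3 SD, cut at about 4.7% in these data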;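 further: MRP-1 overexpressing cells given doxorubicin 25 µM after compound pretreatment; 18-22 h compound pretreatment then 72 h with doxorubicin before readout; 0% = doxorubicin-only wells and 100% = vehicle-treated cells without doxorubicin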
sEH act: increases human soluble epoxide hydrolase activity | P34913 | purified human sEH enzymatic activity, activator screen | activation, % at 2 µM | 91,000 tested, 0.04% active | AID 717; in the data active means activation above about 37%
MRP resist rev: compounds reversing MRP-mediated drug resistance. H69AR cells + 2 uM doxorubicin, CellTiter-Glo, 72 h. differential viability (reversal), % at 10 µM. 85,000 tested, 0.04% active;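 active means viability drop by adding the cancer drug above about 55%, with treated viability meeting a 40% cutoff, limit read from the data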;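 further: viability without doxorubicin minus viability with 2 µM doxorubicin for each compound; larger differential means the compound sensitizes cells more to doxorubicin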
Phagocytosis inh: blocks phagocytosis by macrophages; J774A.1 macrophage IgG-bead phagocytosis, imaging; inhibition, % at 5 µM; 110,000 tested, 0.07% active; AID 1029;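 active means inhibition above the mean of the plate negative controls plus 5 SD, cut at about 13% in these data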;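 further: phagocytic index as fraction of beads internalized from green versus red external bead signal; plate controls were DMSO negative control for no effect and cytochalasin-D positive control for full effect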
sdo1 rescue conf: confirmation of growth rescue in SDO1-depleted yeast, bone marrow failure. 440 tested, 44% active. S. cerevisiae JHY4D (SDO1-depleted) growth rescue, OD600, 30 h; active compounds read high; efflux-deficient strain, SNQ2 and PDR5 mutated. shares compounds with sdo1 growth. OD recovery (concentration not given with the values);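 active means yeast growth recovered at 30 hours, either rising with dose fitted slope above 0.001 or with average optical density gain above 0.07, some results past the limit were not filed as active; inactive means growth falling with dose or no effect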;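 further: gain in OD600 from 0 h to 30 h averaged across all seven doses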
* = called active by the depositor.

Results for Cc1ccc(Cn2c(Sc3nccc(C)n3)nc3c2c(=O)[nH]c(=O)n3C)cc1 ?
sdo1 growth: 1.6; MRP1 act: 0; MRP resist rev: 15; Phagocytosis inh: -1; sdo1 rescue conf: 0.094*

Results for NC(=O)Nc1ccccc1C(=O)N1CCC(O)(c2ccc(Cl)cc2)CC1 ?
sdo1 growth: 0.65; MRP1 act: -1; Phagocytosis inh: -3

How did CCN(CC)S(=O)(=O)c1ccc(NC2c3ncccc3C(=O)N2Cc2ccccc2)cc1 (stereo unspecified) do in these assays?
sdo1 growth: 10*; sEH inh: 2; MRP1 act: -4; sEH act: -2; sdo1 rescue conf: 0.036

How did CC(C)Oc1ccc(C2C(C(=O)c3ccco3)=C(O)C(=O)N2CCCN(C)C)cc1 (stereo unspecified) do in these assays?
sEH inh: 8; sEH act: -7; MRP resist rev: -1

What do the screens show for `O=C(Cc1coc(-c2ccc(F)cc2)n1)Nc1ccccc1`?
sdo1 growth: 3.2*; MRP1 act: -2; Phagocytosis inh: -1; sdo1 rescue conf: 0.041

How did COc1cccc(CC(NC(C)=O)C(=O)NC2CCN(S(=O)(=O)c3ccc4ccccc4c3)CC2)c1 (stereo unspecified) do in these assays?
sdo1 growth: 0.86; sEH inh: 8; MRP1 act: 0; sEH act: -9; MRP resist rev: 2; Phagocytosis inh: -1

Results for CC(NC(=S)Nc1ccc(Cl)cc1)C(c1ccccc1)N1CCOCC1 (stereo unspecified) ?
sdo1 growth: -1.1; MRP1 act: -4; Phagocytosis inh: -7

What do the screens show for `Cc1cc(Cl)ccc1NC(=O)NC1CCN(S(=O)(=O)c2ccc(F)cc2)CC1`?
sdo1 growth: 0.33; sEH inh: 41; MRP1 act: -5; sEH act: -41; MRP resist rev: -30

How did S=c1sc2c(N3CCOCC3)ncnc2n1-c1ccccc1 do in these assays?
sdo1 growth: 7.6*; MRP1 act: -2; MRP resist rev: 4; Phagocytosis inh: 1; sdo1 rescue conf: 0.029

What do the screens show for `Cc1nc2ncnn2c(C)c1CCC(=O)O`?
sdo1 growth: 3.9*; sEH inh: -8; MRP1 act: -1; sEH act: 8; MRP resist rev: 3; Phagocytosis inh: -1; sdo1 rescue conf: 0.099*

How did CCCNS(=O)(=O)c1cccc2cccnc12 do in these assays?
sdo1 growth: 0.35; sEH inh: 8; MRP1 act: -2; sEH act: -4; MRP resist rev: -9; Phagocytosis inh: 0

Results for CCOc1cc(C(=O)Nc2ccc(NC(C)=O)cc2)ccc1OCC(=O)N1CCCCC1 ?
sdo1 growth: 0.64; MRP1 act: -2; Phagocytosis inh: -2

Results for O=C1c2ccccc2C(=O)N1CCCN1CCN(CCCN2C(=O)c3ccccc3C2=O)CC1 ?
sEH inh: 4; sEH act: -1; MRP resist rev: 1

Results for CCOc1ccc(C(=O)NC(=S)NCc2cccnc2)cc1 ?
sdo1 growth: 2.5; MRP1 act: -2; Phagocytosis inh: -5; sdo1 rescue conf: 0.11*

How did O=C(O)CC1SC(=Nc2ccccc2)N(c2ccccc2)C1=O (stereo unspecified) do in these assays?
sdo1 growth: -0.32; MRP1 act: -2; MRP resist rev: -5; Phagocytosis inh: -1

What do the screens show for `Cc1ccc(-n2nnnc2SCC(N)=O)c(C)c1`?
sdo1 growth: 0.93; sEH inh: -16; MRP1 act: -2; sEH act: 15; MRP resist rev: 4; Phagocytosis inh: -1

What do the screens show for `COc1ccc(-c2cc(C(F)(F)F)nc(SCC(=O)Nc3cc(C)on3)n2)cc1`?
sdo1 growth: 1.5; sEH inh: 14; MRP1 act: -4; sEH act: -11; MRP resist rev: -16; Phagocytosis inh: -1; sdo1 rescue conf: 0.084*

Results for COc1ccc(NS(=O)(=O)c2cccc(C(=O)N/N=C(\C)c3ccc(-n4ccnc4)cc3)c2)cc1 ?
sdo1 growth: -0.39; sEH inh: 39; MRP1 act: 0; sEH act: -40; Phagocytosis inh: 0

Results for COc1cc(OC)cc(-c2nnc(SCC(=O)N3CCOCC3)o2)c1 ?
sdo1 growth: 3.7*; sEH inh: -14; MRP1 act: 0; sEH act: 14; Phagocytosis inh: 1; sdo1 rescue conf: 0.072*

Results for Cc1onc(-c2c(F)cccc2Cl)c1C(=O)NC1CCSC1=O (stereo unspecified) ?
sdo1 growth: 5*; sEH inh: -8; MRP1 act: 5; sEH act: 6; MRP resist rev: 2; Phagocytosis inh: 0; sdo1 rescue conf: 0.059

How did O=C(COc1ccccc1C(=O)N/N=C\c1ccc(O)c(O)c1)N/N=C/c1ccc(O)c(O)c1 do in these assays?
sdo1 growth: 2.3; sEH inh: 3; MRP1 act: -2; sEH act: -3; sdo1 rescue conf: 0.046

How did CCCCN(C(=N)N1CCCCC1)c1nc(C)c([N+](=O)[O-])c(=O)[nH]1 do in these assays?
sdo1 growth: 0.65; MRP1 act: 2; Phagocytosis inh: -15

How did COC(=O)c1ccc2c(c1)C(=O)/C(=C/c1ccc(O)cc1)O2 do in these assays?
sdo1 growth: 3.5*; MRP1 act: -4; Phagocytosis inh: -7; sdo1 rescue conf: 0.06

Results for CCCN1CNC(=S)N(c2cc(C)ccc2C)C1 ?
sdo1 growth: 0.96; sEH inh: -2; MRP1 act: -3; sEH act: 0; MRP resist rev: -3

Results for O=C(c1ccco1)N1CCN=C1SCc1cccc(F)c1 ?
sdo1 growth: 0.05; sEH inh: 2; MRP1 act: 3; sEH act: -4; MRP resist rev: 10; Phagocytosis inh: 0

Results for CSc1nc(N)nc(SCC(=O)c2ccc(C)cc2)c1C#N ?
sdo1 growth: 1.3; sEH inh: 13; MRP1 act: -3; sEH act: -13; MRP resist rev: -4; Phagocytosis inh: 0; sdo1 rescue conf: 0.076*

Results for CCOC(=O)CCc1c(C)nc2ncnn2c1C ?
sdo1 growth: 0.79; sEH inh: 12; MRP1 act: -2; sEH act: -12; MRP resist rev: 21

Results for COc1ccc(C(C2C(=O)CC(C)(C)CC2=O)C2C(=O)CC(C)(C)CC2=O)cc1COCC(F)(F)F ?
sdo1 growth: 14*; MRP1 act: -1; Phagocytosis inh: -3; sdo1 rescue conf: 0.082*

How did CN(C(=O)Cn1c(=O)n(CCCCC(=O)NC2CCCC2)c(=O)c2ccccc21)C1CCCCC1 do in these assays?
sEH inh: 8; sEH act: -3; MRP resist rev: 14

Results for CCOc1ccc(NC(=O)c2ccncc2)cc1 ?
sdo1 growth: 4.1*; sEH inh: 1; MRP1 act: 0; sEH act: 1; MRP resist rev: 6; Phagocytosis inh: 0; sdo1 rescue conf: 0.062

How did O=C(NCCSCc1ccco1)Nc1ccc(Cl)cc1 do in these assays?
sdo1 growth: -1.3; sEH inh: 72; MRP1 act: -1; sEH act: -72; MRP resist rev: 12; Phagocytosis inh: 0
